Rows were chosen to be rich in hits. Some 3.3% of all compounds tested hit in one or more screens of this group.
Wnt bcat act = Wnt/beta-catenin pathway activators, primary screen, cell-based, plate reader, single point. Wnt/beta-catenin reporter cell assay, activator. AID 743398, 2014. 300,000 tested, 1.2% active. activation, % at 9.35 µM; in the data active = activation above about 30%, passing the limit was not always enough; inconclusive = no clear call, values can overlap the other calls;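 also: 0% = neutral control wells and 100% = positive control wells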
MITF TRPM1 HTS = activators of MITF-driven TRPM1 promoter reporter, primary screen, cell-based, SK-MEL-5, luciferase, single point; SK-MEL-5 TRPM1-promoter luciferase, 24 h; % of positive control, neutral wells = 0; activation, % at 12.5 µM; 300,000 tested, 0.75% active; AID 588334, 2011;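 active = mean activation of at least 80% with every replicate also reaching 80%; inconclusive = mean reaches 80% but some replicate falls short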;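 also: 0% = neutral control wells and 100% = parthenolide positive control wells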
esBAF inh = Bmi1 luciferase reporter increase in mESCs, primary screen, esBAF inhibitor project, mouse ES cells, Bmi1 luciferase knock-in, single point. 24 h; 100% = twice the neutral-well signal. reporter increase, % at 12.5 µM. 350,000 tested, 2% active. AID 602393, 2012; in the data active = activation above about 40%; inconclusive = no clear call, values can overlap the other calls;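 also: 0% = median of the plate's neutral control wells and 100% = double that signal; a rise in the Bmi1 reporter signal indicates esBAF inhibition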
Statin myotox sup = suppressors of statin myotoxicity in C2C12 myotubes, primary screen, cell-based, single point, plate reader. C2C12 myotubes + simvastatin, ATP luminescence, 48 h; scaled: DMSO 0, geranylgeraniol control 100. rescue of ATP level, % at 7.49 µM. AID 602340, 2012. 330,000 tested, 0.78% active;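 active = mean ATP rescue above about 67%, or every replicate alone reaching that limit, limit read from the data, passing the limit was not always enough; inconclusive = no clear call, values can overlap the other calls; inactive = mean under the limit and some replicate under it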;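 also: myotubes were challenged with 10 µM simvastatin during compound exposure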
GAA850 FXN act = FXN promoter activators, primary screen, cell-based, luciferase luminescence, HEK293 lucGAA850 | 360,000 tested, 0.56% active | HEK293 lucGAA850 FXN promoter luciferase reporter, 24 h; percent of 10 µM SAHA response | activation, % at 6 µM;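 active = activation above the average of all compounds screened plus 3 SD, cutoff fixed separately per campaign, cut at about 7.5% in these data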;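 also: 0% = DMSO wells and 100% = 10 µM SAHA wells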
Numbers without * were called inactive; u = inconclusive; x = not tested or not shown.

SMILES	Wnt bcat act	MITF TRPM1 HTS	esBAF inh	Statin myotox sup	GAA850 FXN act
COc1ccc(CNC(=O)C[C@@H]2C=C[C@@H](NC(=O)Nc3ccc4c(c3)OCO4)[C@@H](CO)O2)cc1	x	x	2.8	1.7	x
C[C@H](CO)N1C[C@H](C)[C@H](CN(C)C(=O)Nc2ccc3c(c2)OCO3)Oc2ccc(NC(=O)Nc3cccc4ccccc34)cc2CC1=O	x	x	7.5	-6.5	x
Cn1cnc(S(=O)(=O)N2C[C@H](O)COC[C@H]3O[C@H](CC(=O)NC4Cc5ccccc5C4)CC[C@@H]32)c1	x	x	1.3	7.0	x
COc1ccc(-n2nc3ccc(N)cc3n2)cc1	-1.1	x	-58.6	0.8	-9.7
CC(C)(C)OC(=O)N/N=C\C=C\c1ccc2c(c1)OCO2	55.5*	119.0*	x	x	4.7
COc1ccc(NC(=O)c2noc3c2CCC3)cc1	27.8	x	94.9*	-1.8	5.0
CCCOC(=O)c1c(NC(=O)/C=C/c2cnn(C)c2C)sc(C(=O)OC)c1C	-3.6	30.2	6.6	x	-1.2
O=C(Nc1ncc(Cc2cccc(Cl)c2)s1)c1cccs1	x	59.9	47.0*	18.6	1.5
O=C(Nc1ccc(F)cc1F)c1ccc2nc(N3CCOCC3)sc2c1	3.0	x	41.7*	-41.9	2.9
C[C@@H]1CN([C@@H](C)CO)C(=O)Cc2cc(NS(=O)(=O)c3ccc(Cl)cc3)ccc2O[C@H]1CN(C)S(=O)(=O)c1cn(C)cn1	x	x	2.1	-6.1	x
Cc1cc(C)nc(Sc2nc(Cl)nc(N(c3ccccc3)c3ccccc3)n2)n1	-6.4	-10.0	2.2	101.6*	-0.6
Cc1ccc(-n2nnc3ccccc3c2=O)cc1C	x	86.0*	8.4	-0.4	1.4
C[C@@H]1CN([C@H](C)CO)C(=O)c2ccccc2-c2ccccc2CO[C@@H]1CN(C)S(=O)(=O)c1cccc(C#N)c1	x	x	8.1	4.7	x
COc1ccc(N/C=C/C(=O)c2ccccc2)cc1	-1.0	x	-52.8	11.7	-0.6
Cc1ccc(/C=N/Nc2nc(Cl)c(Cl)cc2Cl)s1	71.7*	20.5	60.5*	-6.0	7.3
CC(=O)OC1CC(n2ccc(NC(=O)c3ccccc3)nc2=O)OC1CO (stereo not given)	x	10.4	-7.1	128.0*	1.4
CC1CCCC(NC(=O)c2ccc3c(c2)OCCO3)C1C (stereo not given)	34.8*	70.6	u	-24.4	4.0
COc1ccccc1-c1cnc2c(Nc3cccc(OC(F)(F)C(F)F)c3)nccn12	-0.9	x	13.6	-5.1	0.4
O=C(COC(=O)c1cc2ccccc2oc1=O)Nc1ccc(F)cc1F	47.1*	61.6	46.1*	-1.5	5.9
Cc1ccc(/C=C2\SC(N3CCCCC3)=NC2=O)cc1	6.9	63.5	42.3*	6.6	2.5
C[C@@H]1CN([C@H](C)CO)S(=O)(=O)c2ccc(C3=CCCC3)cc2O[C@@H]1CN(C)Cc1cccc(C(=O)O)c1	x	x	-4.1	-59.1	x
c1ccc(-c2ccc(OCCCn3cncn3)cc2)cc1	35.4*	42.9	50.7*	10.6	3.0
C[C@@H]1CN([C@@H](C)CO)C(=O)c2cc(NC(=O)Nc3ccccc3)ccc2O[C@@H]1CN(C)Cc1ccc(Cl)c(Cl)c1	x	x	5.6	x	x
COc1ccc(CN(C)C[C@H]2Oc3ccc(NS(=O)(=O)c4ccc(F)cc4)cc3CC(=O)N([C@@H](C)CO)C[C@@H]2C)cc1	x	x	-0.5	67.3*	x
O=C(COc1ccccc1)n1nc(-c2ccc(Cl)cc2)nc1NCc1ccco1	x	x	65.7*	-12.6	2.6
SMILES	Wnt bcat act	MITF TRPM1 HTS	esBAF inh	Statin myotox sup	GAA850 FXN act
Cn1cnc(S(=O)(=O)N[C@@H]2C=C[C@H](CC(=O)NCC3CCCCC3)O[C@@H]2CO)c1	x	x	3.8	-3.1	x
O=C(Nc1ccc2c(c1)oc1ccccc12)c1cccnc1	x	105.8*	68.2*	-54.2	0.7
C/C=C/c1cnc2c(c1)C(=O)N([C@H](C)CO)C[C@H](C)[C@H](CN(C)C(=O)NCCC)O2	x	x	-1.8	6.2	x
O=C(C[C@@H]1CC[C@H]2[C@@H](COC[C@@H](O)CN2Cc2ccc3c(c2)OCO3)O1)Nc1ccc(-c2ccccc2)cc1	x	x	13.1	10.8	x
O=C(O)c1ccc(N/N=C/c2ccc3c(c2)OCO3)cc1	-0.7	-81.9	x	x	-9.6
CCCc1cn(CC[C@H]2CC[C@H](NC(=O)CCN3CCCCC3)[C@@H](CO)O2)nn1	x	x	3.0	-1.8	x
CC(C)n1nnnc1SCC(=O)c1ccc2c(c1)OCCO2	29.5	77.3	46.7*	-1.4	1.3
O=C(NCCc1ccccc1F)C(=O)Nc1nccs1	36.6*	23.8	29.4	-5.7	4.5
C[C@@H]1CCCCO[C@H](CN(C)C(=O)NC2CCCCC2)[C@H](C)CN([C@H](C)CO)C(=O)c2cc(NC(=O)Nc3ccc(C(F)(F)F)cc3)ccc2O1	x	x	3.4	x	x
COc1ccc(C)cc1-n1nnnc1SCc1nc2ccccc2s1	24.5	x	56.9*	-28.3	5.6
COc1cc(/C=C/c2nc3ccccc3c(=O)[nH]2)ccc1O	3.3	x	10.7	-14.5	0.9
CC(Sc1nncn1C)C(=O)Nc1ccc(N2CCCCC2)cc1 (stereo not given)	33.7*	6.2	33.7	-3.6	0.8
O=C(/C=C/c1ccc2c(c1)OCO2)Nc1nc2ccc(F)cc2s1	33.7*	87.3*	56.3*	7.0	4.7
Cc1cc(C)cc(NC(=O)CCc2c(C)nn(-c3ccc(N4CCCCC4)nn3)c2C)c1	16.0	u	67.6*	0.9	3.3
O=C(C[C@H]1CC[C@H](NC(=O)c2cccc(F)c2)[C@H](CO)O1)NCCN1CCCC1	x	x	1.5	-11.4	x
CC(C)(C)c1nnc(NC(=S)Nc2ccccc2)s1	17.4	52.9	75.5*	0.6	4.4
COc1ccccc1-n1cnc2cc(NCc3ccco3)ccc21	-13.2	2.0	12.5	73.3*	0.8
O=C(Nc1ccc(F)cc1)c1cc(-c2ccccc2)no1	35.3*	24.3	x	x	-0.9
O=C(Nc1cccnc1)c1ccc(COc2ccccc2Br)o1	x	10.3	4.4	-24.1	-0.8
Cc1cccc(C)c1NS(=O)(=O)c1ccc(F)cc1	x	-5.1	-3.6	115.4*	-1.2
COc1ccc2c(c1)-c1nc(NC(=O)c3ccco3)sc1CC2	63.5*	85.1*	x	x	7.3
CC1CCCN(c2ccc3nc4ccccc4c(=O)n3n2)C1 (stereo not given)	2.7	-15.7	x	x	-1.0
COc1ccc(NC(=S)Nc2ncccc2C)cc1OC	15.1	64.4	x	x	6.0
CC(=O)NCCc1nc2ccccc2n1Cc1ccc(C)cc1	-3.3	-10.0	-9.2	9.9	-0.1
